# Test results taken from the supplement of paper PMC10037445.
# Several values for one entry are separate records, joined by “and”; a condition that tells them apart may be missing. Identical values can stand only once. The full ranking holds about 2,900 compounds; the median of “NF-kB SEAP reporter activity, fold change vs agonist alone” is about 0.99, and the highest 2% start at about 2.6. The sample holds the highest values, similar compounds and a random draw of the others, so the mix is not that of the screen.
# Columns and labels:
# RAW-Dual [1] = test: NF-kB SEAP reporter activity, fold change vs agonist alone; higher = enhanced NF-kB activity
# Procedure, shortened: (§1)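 Reporter activity is given as fold change relative to agonist-alone wells. To measure it, 50 nL of library stock was pin-tooled onto RAW-Dual macrophages (50,000 cells/well, DMEM, 384-well plates), a PRR agonist followed 1 h later, and cells stayed at 37 °C, 5% CO2. Twenty hours on, supernatant was assayed for IRF (QuantiLuc luminescence) and NF-κB (QuantiBlue, 620 nm absorbance), and wells under 70% of agonist-control IncuCyte confluency in both mask sets were marked cytotoxic.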
# RAW-Dual [2] = test: NF-kB SEAP reporter activity, fold change vs agonist alone; cytotoxicity flag (confluency mask): not cytotoxic; library stock concentration (final ~1000-fold dilution): 10 mM; higher = enhanced NF-kB activity
# Procedure, shortened: as §1
# RAW-Dual [3] = test: NF-kB SEAP reporter activity, fold change vs agonist alone; cytotoxicity flag (confluency mask): not cytotoxic; library stock concentration (final ~1000-fold dilution): 10 mM water; higher = enhanced NF-kB activity
# Procedure, shortened: as §1
# RAW-Dual [4] = test: NF-kB SEAP reporter activity, fold change vs agonist alone; cytotoxicity flag (confluency mask): cytotoxic (confluency <70% of control); library stock concentration (final ~1000-fold dilution): 10 mM; higher = enhanced NF-kB activity
# Procedure, shortened: as §1
# [5] = library stock concentration (final ~1000-fold dilution): 10 mM, cytotoxicity flag (confluency mask): not cytotoxic, agonist: Imiquimod (TLR7) […]
# [6] = library stock concentration (final ~1000-fold dilution): 10 mM, cytotoxicity flag (confluency mask): not cytotoxic, agonist: MPLA (TLR4) […]
# [7] = agonist: ODN 1826 (TLR9) 0.5 ug/mL
# [8] = agonist: Pam2CSK4 (TLR2/6) 0.1 ug/mL
# [9] = agonist: Pam3CSK4 (TLR2/1) 0.1 ug/mL
# [10] = library stock concentration (final ~1000-fold dilution): 10 mM water, cytotoxicity flag (confluency mask): not cytotoxic, agonist: Imiquimod (TLR7) […]
# [11] = library stock concentration (final ~1000-fold dilution): 10 mM water, cytotoxicity flag (confluency mask): not cytotoxic, agonist: MPLA (TLR4) […]
# [12] = library stock concentration (final ~1000-fold dilution): 10 mM, cytotoxicity flag (confluency mask): cytotoxic (confluency <70% of control), agonist: Imiquimod (TLR7) […]
# [13] = library stock concentration (final ~1000-fold dilution): 10 mM, cytotoxicity flag (confluency mask): cytotoxic (confluency <70% of control), agonist: MPLA (TLR4) […]
smiles,measurement,setting,value
Cl.O=C(O)Cc1c[nH]cn1,NF-kB SEAP reporter activity,RAW-Dual [1]; [5],0.935
same,NF-kB SEAP reporter activity,RAW-Dual [1]; [6],1.05
same,NF-kB SEAP reporter activity,RAW-Dual [2]; agonist: LPS (TLR4) 0.1 ug/mL,1.34
same,NF-kB SEAP reporter activity,RAW-Dual [2]; [7],0.991
same,NF-kB SEAP reporter activity,RAW-Dual [2]; [8],0.973
same,NF-kB SEAP reporter activity,RAW-Dual [2]; [9],0.728
CNC1C(O)C(OC2C(N)CC(N)C(OC3OC(C(C)O)C(O)C(O)C3N)C2O)OCC1(C)O.O=S(=O)(O)O.O=S(=O)(O)O (centres undefined),NF-kB SEAP reporter activity,RAW-Dual [1]; [10],0.947
same,NF-kB SEAP reporter activity,RAW-Dual [1]; [11],1.07
same,NF-kB SEAP reporter activity,RAW-Dual [3]; agonist: LPS (TLR4) 0.1 ug/mL,1.15
same,NF-kB SEAP reporter activity,RAW-Dual [3]; [7],1.26
same,NF-kB SEAP reporter activity,RAW-Dual [3]; [8],1.15
same,NF-kB SEAP reporter activity,RAW-Dual [3]; [9],1.12
CC12NC(Cc3ccccc31)c1ccccc12.O=C(O)/C=C\C(=O)O (centres undefined),NF-kB SEAP reporter activity,RAW-Dual [1]; [5],1.16
same,NF-kB SEAP reporter activity,RAW-Dual [1]; [6],1.1
same,NF-kB SEAP reporter activity,RAW-Dual [2]; agonist: LPS (TLR4) 0.1 ug/mL,1.25
same,NF-kB SEAP reporter activity,RAW-Dual [2]; [7],0.851
same,NF-kB SEAP reporter activity,RAW-Dual [2]; [8],1.13
same,NF-kB SEAP reporter activity,RAW-Dual [2]; [9],1.15
COc1cc(C)[nH]c(=O)c1CNC(=O)c1c(C)n(C(C)C2CCN(CC(F)(F)F)CC2)c2ccccc12 (centres undefined),NF-kB SEAP reporter activity,RAW-Dual [1]; [5],0.35
same,NF-kB SEAP reporter activity,RAW-Dual [1]; [6],0.914
same,NF-kB SEAP reporter activity,RAW-Dual [2]; agonist: LPS (TLR4) 0.1 ug/mL,0.78
same,NF-kB SEAP reporter activity,RAW-Dual [2]; [7],0.953
same,NF-kB SEAP reporter activity,RAW-Dual [2]; [8],0.647
same,NF-kB SEAP reporter activity,RAW-Dual [2]; [9],0.74
CC(N)C(=O)NC(CO)C(=O)NC(C(=O)NC(C(=O)NC(C(=O)NC(CC(N)=O)C(=O)NC(Cc1ccc(O)cc1)C(=O)NC(C(N)=O)C(C)O)C(C)O)C(C)O)C(C)O (centres undefined),NF-kB SEAP reporter activity,RAW-Dual [1]; [10],0.968
same,NF-kB SEAP reporter activity,RAW-Dual [1]; [11],1.05
same,NF-kB SEAP reporter activity,RAW-Dual [3]; agonist: LPS (TLR4) 0.1 ug/mL,1.17
same,NF-kB SEAP reporter activity,RAW-Dual [3]; [7],1.25
same,NF-kB SEAP reporter activity,RAW-Dual [3]; [8],1.16
same,NF-kB SEAP reporter activity,RAW-Dual [3]; [9],1.06
C=C(C)C1Cc2c(ccc3c2OC2COc4cc(OC)c(OC)cc4C2C3=O)O1 (centres undefined),NF-kB SEAP reporter activity,RAW-Dual [1]; [5],1.87
same,NF-kB SEAP reporter activity,RAW-Dual [1]; [6],1.85
same,NF-kB SEAP reporter activity,RAW-Dual [2]; agonist: LPS (TLR4) 0.1 ug/mL,3.13
same,NF-kB SEAP reporter activity,RAW-Dual [2]; [7],2.36
same,NF-kB SEAP reporter activity,RAW-Dual [2]; [8],1.27
same,NF-kB SEAP reporter activity,RAW-Dual [2]; [9],1.45
CCC1=CC2CN3CCc4c([nH]c5ccccc45)C(C(=O)OC)(C2)C13 (centres undefined),NF-kB SEAP reporter activity,RAW-Dual [1]; [5],1.03
same,NF-kB SEAP reporter activity,RAW-Dual [1]; [6],1.11
same,NF-kB SEAP reporter activity,RAW-Dual [2]; agonist: LPS (TLR4) 0.1 ug/mL,1.04
same,NF-kB SEAP reporter activity,RAW-Dual [2]; [7],1.06
same,NF-kB SEAP reporter activity,RAW-Dual [2]; [8],0.935
same,NF-kB SEAP reporter activity,RAW-Dual [2]; [9],1.03
COC1=CC2C3Cc4ccc(OC)c(O)c4C2(CCN3C)CC1=O.Cl (centres undefined),NF-kB SEAP reporter activity,RAW-Dual [1]; [5],0.858
same,NF-kB SEAP reporter activity,RAW-Dual [1]; [6],0.999
same,NF-kB SEAP reporter activity,RAW-Dual [2]; agonist: LPS (TLR4) 0.1 ug/mL,0.877
same,NF-kB SEAP reporter activity,RAW-Dual [2]; [7],0.884
same,NF-kB SEAP reporter activity,RAW-Dual [2]; [8],1.16
same,NF-kB SEAP reporter activity,RAW-Dual [2]; [9],1.09
CN1C2CC(OC(=O)C(CO)c3ccccc3)CC1C1OC12 (centres undefined),NF-kB SEAP reporter activity,RAW-Dual [1]; [5],0.917
same,NF-kB SEAP reporter activity,RAW-Dual [1]; [6],1.04
same,NF-kB SEAP reporter activity,RAW-Dual [2]; agonist: LPS (TLR4) 0.1 ug/mL,1.23
same,NF-kB SEAP reporter activity,RAW-Dual [2]; [7],1.02
same,NF-kB SEAP reporter activity,RAW-Dual [2]; [8],1.11
same,NF-kB SEAP reporter activity,RAW-Dual [2]; [9],1.58
CN1Cc2c(ccc3c2OCO3)C2C(O)Cc3cc4c(cc3C21)OCO4 (centres undefined),NF-kB SEAP reporter activity,RAW-Dual [1]; [12],1.6
same,NF-kB SEAP reporter activity,RAW-Dual [1]; [13],1.66
same,NF-kB SEAP reporter activity,RAW-Dual [4]; agonist: LPS (TLR4) 0.1 ug/mL,2.16
same,NF-kB SEAP reporter activity,RAW-Dual [4]; [7],1.75
same,NF-kB SEAP reporter activity,RAW-Dual [4]; [8],1.42
same,NF-kB SEAP reporter activity,RAW-Dual [4]; [9],2.18
COc1cc(C)[nH]c(=O)c1CNC(=O)c1c(C)n(C(C)C2CCOCC2)c2ccccc12 (centres undefined),NF-kB SEAP reporter activity,RAW-Dual [1]; [5],0.902
same,NF-kB SEAP reporter activity,RAW-Dual [1]; [6],1.02
same,NF-kB SEAP reporter activity,RAW-Dual [2]; agonist: LPS (TLR4) 0.1 ug/mL,1.26
same,NF-kB SEAP reporter activity,RAW-Dual [2]; [7],1.05
same,NF-kB SEAP reporter activity,RAW-Dual [2]; [8],0.992
same,NF-kB SEAP reporter activity,RAW-Dual [2]; [9],0.786
Cl[Te]1(Cl)(Cl)OCCO1.N,NF-kB SEAP reporter activity,RAW-Dual [1]; [5],0.792
same,NF-kB SEAP reporter activity,RAW-Dual [1]; [6],0.899
same,NF-kB SEAP reporter activity,RAW-Dual [2]; agonist: LPS (TLR4) 0.1 ug/mL,1.39
same,NF-kB SEAP reporter activity,RAW-Dual [2]; [7],0.846
same,NF-kB SEAP reporter activity,RAW-Dual [2]; [8],0.912
same,NF-kB SEAP reporter activity,RAW-Dual [2]; [9],1.28
CCCCCCC[n+]1ccc(-c2cc[n+](CCCCCCC)cc2)cc1,NF-kB SEAP reporter activity,RAW-Dual [1]; [5],1.32
same,NF-kB SEAP reporter activity,RAW-Dual [1]; [6],2.11
same,NF-kB SEAP reporter activity,RAW-Dual [2]; agonist: LPS (TLR4) 0.1 ug/mL,3.95
same,NF-kB SEAP reporter activity,RAW-Dual [2]; [7],1.17
same,NF-kB SEAP reporter activity,RAW-Dual [2]; [8],1.02
same,NF-kB SEAP reporter activity,RAW-Dual [2]; [9],1.14
CCCCCc1cc(O)cc(O)c1,NF-kB SEAP reporter activity,RAW-Dual [1]; [6],0.946
same,NF-kB SEAP reporter activity,RAW-Dual [2]; agonist: LPS (TLR4) 0.1 ug/mL,1.11
same,NF-kB SEAP reporter activity,RAW-Dual [2]; [7],0.427
same,NF-kB SEAP reporter activity,RAW-Dual [2]; [8],0.966
same,NF-kB SEAP reporter activity,RAW-Dual [2]; [9],0.739
O=C([O-])C(Cl)Cl.[Na+],NF-kB SEAP reporter activity,RAW-Dual [2]; agonist: LPS (TLR4) 0.1 ug/mL,1.11 and 0.906
same,NF-kB SEAP reporter activity,RAW-Dual [2]; [7],1.14 and 0.982
same,NF-kB SEAP reporter activity,RAW-Dual [2]; [8],1.11 and 0.989
same,NF-kB SEAP reporter activity,RAW-Dual [2]; [9],1.19 and 1.32
CCNc1nc(Cl)nc(NC(C)C)n1,NF-kB SEAP reporter activity,RAW-Dual [1]; [6],1.29
same,NF-kB SEAP reporter activity,RAW-Dual [2]; agonist: LPS (TLR4) 0.1 ug/mL,1.55
same,NF-kB SEAP reporter activity,RAW-Dual [2]; [7],1.4
same,NF-kB SEAP reporter activity,RAW-Dual [2]; [8],1.5
same,NF-kB SEAP reporter activity,RAW-Dual [2]; [9],1.67
COc1cc(C2c3cc4c(cc3C(O)C3COC(=O)C23)OCO4)cc(OC)c1OC (centres undefined),NF-kB SEAP reporter activity,RAW-Dual [1]; [12],1.61
same,NF-kB SEAP reporter activity,RAW-Dual [1]; [13],1.92
same,NF-kB SEAP reporter activity,RAW-Dual [4]; agonist: LPS (TLR4) 0.1 ug/mL,5.49
same,NF-kB SEAP reporter activity,RAW-Dual [4]; [7],2.81
same,NF-kB SEAP reporter activity,RAW-Dual [4]; [8],1.6
same,NF-kB SEAP reporter activity,RAW-Dual [4]; [9],2.18
COc1cc(C2c3cc4c(cc3C(O)C3COC(=O)C23)OCO4)cc(OC)c1O (centres undefined),NF-kB SEAP reporter activity,RAW-Dual [1]; [5],2.53
same,NF-kB SEAP reporter activity,RAW-Dual [1]; [6],2.24
same,NF-kB SEAP reporter activity,RAW-Dual [2]; agonist: LPS (TLR4) 0.1 ug/mL,3.91
same,NF-kB SEAP reporter activity,RAW-Dual [2]; [7],3.47
same,NF-kB SEAP reporter activity,RAW-Dual [2]; [8],2.24
same,NF-kB SEAP reporter activity,RAW-Dual [2]; [9],2.24
COc1ccc2c(c1OC)CN1CCc3cc4c(cc3C1C2)OCO4 (centres undefined),NF-kB SEAP reporter activity,RAW-Dual [1]; [6],1
same,NF-kB SEAP reporter activity,RAW-Dual [2]; agonist: LPS (TLR4) 0.1 ug/mL,1.21
same,NF-kB SEAP reporter activity,RAW-Dual [2]; [7],1.04
same,NF-kB SEAP reporter activity,RAW-Dual [2]; [8],0.89
same,NF-kB SEAP reporter activity,RAW-Dual [2]; [9],1.26
